Screens as filed in PubChem BioAssay.
Many of the other results were omitted from the sample, so hits are more common in it than they were.
LmPK inhibitor – blocks Leishmania mexicana pyruvate kinase activity; Q27686; AID 1721; 290,000 compounds, 0.37% hits; Potency, µM (titrated, usually from 57.5 µM), for the others: at the top dose activity change, negative = inhibition, hits mostly inhibitors; purified LmPK, Kinase-Glo ATP luminescence, 1 h; also: potency is read from the fitted curve at half-maximal effect; % is scaled to controls: 0 for no effect and ±100 for the full control effect
Target sequence (Q27686 whole entry, looked up): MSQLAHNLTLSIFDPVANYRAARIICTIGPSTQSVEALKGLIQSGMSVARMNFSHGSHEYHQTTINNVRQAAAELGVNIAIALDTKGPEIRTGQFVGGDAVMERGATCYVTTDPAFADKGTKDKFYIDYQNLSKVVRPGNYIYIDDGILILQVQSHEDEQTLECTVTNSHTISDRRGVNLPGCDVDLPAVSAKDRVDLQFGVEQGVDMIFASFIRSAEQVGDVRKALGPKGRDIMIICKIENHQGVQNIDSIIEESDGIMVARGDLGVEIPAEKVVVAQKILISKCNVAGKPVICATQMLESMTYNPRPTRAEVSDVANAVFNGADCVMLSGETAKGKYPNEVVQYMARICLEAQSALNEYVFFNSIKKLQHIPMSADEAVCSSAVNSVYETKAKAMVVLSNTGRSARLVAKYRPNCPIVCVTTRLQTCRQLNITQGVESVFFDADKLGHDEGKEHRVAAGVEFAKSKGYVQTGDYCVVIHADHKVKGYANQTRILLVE
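Pyruvate kinase activity monitored as ATP production (luciferase luminescence). Conditions: 0.1 nM enzyme, 0.5 mM PEP, 0.1 mM ADP, 1 h, RT; normalized against uninhibited and no-enzyme wells.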
RE007 growth inh – less growth of the S. pombe RE007 Vpr strain; S. pombe RE007 Vpr strain, BacTiter-Glo ATP luminescence, 24 h; Potency, µM (highest dose often 92.2 µM), for the others: at the top dose activity change, negative = less growth, most hits filed as inhibitors; 360,000 compounds, 0.21% hits; AID 651644; active = well fitted falling curve with a large enough effect; inconclusive = small, poorly fitted or top-dose-only effect; inactive = no such curve, though single readings can be large or run the other way; also: potency is read from the fitted curve at half-maximal effect; % is scaled to controls: 0 for no effect and ±100 for the full control effect; nearly all actives have a fitted effect of over 50% in size
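Fission yeast RE007 carrying one integrated HIV-1 vpr copy, seeded at OD 0.01 in PMG+AL medium with 23 nL pinned compound. Grown 24 h at 30 degrees; viability read by BacTiter-Glo luminescence after 5 min.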
FBPA Giardia inh – inhibitors of Giardia lamblia fructose-1,6-bisphosphate aldolase; purified Giardia FBPA; Potency, µM (highest dose often 59.6 µM), for the others: at the top dose activity, negative = inhibition, most hits filed as inhibitors; 290,000 compounds, 0.71% hits; AID 2451; also: potency is read from the fitted curve at half-maximal effect; % is scaled to controls: 0 for no effect and ±100 for the full control effect; nearly all actives have a fitted effect of over 55% in size
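Giardia FBPA (40 nM reagent) was preincubated 10 min at RT with compound (up to 57.5 uM final), then substrate plus GAPDH/TPI/NAD/arsenate coupling system with diaphorase/resazurin was added; resorufin fluorescence (525/598 nm) was read after 20 min.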
Shiga inhibitor – inhibitors of Shiga toxin in Vero cells. 290,000 compounds, 9.2% hits. AID 2315. Vero cells, Shiga toxin protein synthesis inhibition reporter. inhibition, % at 38.7 µM; in the data active = inhibition mostly above about 28%, no sharp cut-off; inactive = mostly below about 43%; also: 0% is about no effect
TbPYK inhibitor – T. brucei pyruvate kinase inhibition | Potency, µM (titrated, usually from 76.8 µM), without a hit: at the top dose activity, negative = inhibition, most hits filed as inhibitors | TbPYK enzyme, Kinase-Glo Plus ATP luminescence, 45 min | 410,000 compounds, 0.12% hits | Q57TT1; also: potency is read from the fitted curve at half-maximal effect; % is scaled to controls: 0 for no effect and ±100 for the full control effect; nearly all actives have a fitted effect of over 50% in size
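Activity of T. brucei pyruvate kinase was followed by Kinase-Glo Plus luminescence after the enzyme reacted 45 min at room temperature with 130 uM ADP (final) and substrate. Test compounds were added before ADP at multiple concentrations.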
CHX counter – counter-screen hit for Shiga toxin inhibitors, cycloheximide; cell reporter, cycloheximide protein synthesis inhibition counterscreen; max response, %; 300,000 compounds, 12% hits; AID 2314; in the data active = max response mostly above about 13%, no sharp cut-off; inactive = mostly below about 14%; also: read at 38.3 µM for the half of the compounds with a filed dose; 0% is about no effect
Starred values were filed as active, the others as inactive; ? = inconclusive; nt = no result given; [ ] = remark or other dose. Unless noted, calls follow the shape of the dose curve; as a rule, active = well fitted curve in the direction sought with a large enough effect; inconclusive = small, poorly fitted or top-dose-only effect, or another doubt; inactive = no such curve, though single readings can be large; an effect the other way counts as inactive or inconclusive.

SMILES	LmPK inhibitor	RE007 growth inh	FBPA Giardia inh	Shiga inhibitor	TbPYK inhibitor	CHX counter
O=C(N/N=C/c1ccc2c(c1)OCO2)c1ccccn1	11µM*	-16%	-23%	93*	-17%	39*
CCN(CC)CCNC(=O)c1ccc2c(=O)n3nc(Nc4ccccc4)sc3nc2c1	nt	nt	nt	nt	-4%	nt
O=C(Nc1ccc(OC(=O)c2ccco2)cc1)c1ccco1	14µM*	?	-6%	32*	2%	18
COc1cc(CNc2ccc3[nH]c(=O)[nH]c3c2)ccc1OCc1cccc(C)c1	4%	-18%	5%	37	2%	21*
COc1cc(-c2cc(C(=O)Nc3nc4ccccc4s3)c3ccccc3n2)cc(OC)c1OC	-2%	6%	3%	3	0%	18*
O=C(NC(=S)Nc1ccc(F)cc1)c1ccc2c(c1)OCCO2	-2%	-9%	-6%	101*	-3%	70*
COc1ccc(/C=N/NC(=O)/C(=C/c2ccccc2)CCO)cc1	1%	4%	4%	13	-4%	12*
Cc1c(Cl)cccc1NC(=O)Cn1c(=O)nc(-c2ccccc2)c2ccccc21	nt	nt	nt	nt	-5%	nt
COc1ccc2[nH]c(-c3ccc(C)cc3)cc(=O)c2c1	-30%	0%	2%	47	-15%	32*
COc1cc(OC)c(C(=O)O/N=C(\N)c2cccc(C)c2)cc1OC	-1%	-10%	-6%	82*	-5%	50*
CNc1ccc(/C=C2\COc3ccccc3C2=O)cc1[N+](=O)[O-]	8%	-12%	5%	15	3%	-2
O=C(Nc1nc2cc3c(cc2s1)OCO3)C1CCCCC1	0%	1%	nt	108*	-4%	89*
Cc1cc(C)cc(C(=O)n2nc(C)c(S(=O)(=O)N3CCCCCC3)c2C)c1	nt	nt	nt	nt	-9%	nt
COc1cc(OC)c(OC)cc1/C=N/n1c(C)nc2ccccc2c1=O	0%	-3%	13%	29	-1%	-2
COc1cc(NC(=O)c2ccc(-c3nc(COc4ccccc4)c(C)o3)cc2)cc(OC)c1	nt	nt	nt	nt	0%	nt
Cc1cc(NC(=O)c2ccc(C)c([N+](=O)[O-])c2)no1	-3%	12%	-1%	32*	-8%	31
COc1ccc(NC(=O)C(Cl)=C(Cl)Cl)cn1	4%	0%	-12%	16	3%	23*
CSc1nnc(NC(=O)c2ccco2)s1	0%	-21%	-13%	nt	-7%	16*
Cc1cc2[nH]c3c(=O)n(Cc4ccccc4F)ncc3c2s1	nt	nt	nt	2	nt	-1
COc1ccc(Oc2ncc3nc(-c4ccccc4)c(=O)n(Cc4cccs4)c3n2)cc1	nt	nt	-4%	nt	-6%	nt
C(=C\c1ccccc1)/CN1CCN(c2ncnc3c2oc2ccccc23)CC1	1%	-2%	-2%	19	1%	1
O=C(c1cccs1)N1CCN(c2nc3c(F)cc(F)cc3s2)CC1	nt	-16%	nt	nt	-8%	nt
COc1ccc(NC(=O)Nc2cccc([N+](=O)[O-])c2)cc1Cl	-1%	nt	-11%	27	-14%	30*
CC(C)(C)c1ccc(/C=C2\Oc3cc(O)ccc3C2=O)cc1	4%	-8%	-5%	125*	2%	61*
Clc1ccc(-c2cn3cccnc3n2)cc1	-1%	1%	-1%	22	1%	19*
SMILES	LmPK inhibitor	RE007 growth inh	FBPA Giardia inh	Shiga inhibitor	TbPYK inhibitor	CHX counter
COc1ccccc1NC(=O)C(=O)N/N=C(\C)CC(=O)Nc1ccccn1	2%	5%	1%	23	3%	11
O=C1/C(=C\c2cccnc2)CCc2ccccc21	16µM*	?	0%	67	5%	29*
CCOc1ccc(N=CC2=C(O)CC(C)(C)CC2=O)cc1	0%	1%	6%	189*	2%	-3
COC(=O)c1ccccc1NC(=O)c1nc(-c2ccc(C)cc2)n2c1CCCCC2	nt	nt	nt	nt	4%	nt
O=C(CSc1nnc(NC(=O)Cc2ccccc2)s1)NCC1CCCO1 (stereo not given)	13%[11.5 µM]	10%	8%	-4	-12%	-3
Cc1cccc(OCCn2c(=O)n(C)c3ccccc32)c1	7%	0%	-1%	115*	-10%	67*
COc1cccc(CNC(=O)CCC2CCCN(C(=O)c3ccc(OC)o3)C2)c1 (stereo not given)	-12%	-1%	17%	60*	-3%	22*
O=c1oc2cc(Cl)ccc2n1CSc1nc2ccccc2s1	1%	-8%	-6%	58*	-20%	31*
CC(=O)Nc1ccc(OCC(O)CN2C(C)CCCC2C)cc1 (stereo not given)	0%	11%	-12%	-3	-15%	20*
CC(N=Cc1c(O)n(C2CC2)c(=S)[nH]c1=O)c1ccccc1 (stereo not given)	-7%	0%	-11%	-5	-1%	-2
Cc1cccc(NC(=O)c2cnc3sccn3c2=O)c1C	-10%	nt	2%	66*	nt	24*
Cn1c(COc2ccccc2)nc2ccccc21	-2%	-14%	-7%	67*	-1%	32*
CCOc1ccc(NC(=O)c2ccc(NC(=O)c3ccc(CN4CCOCC4)cc3)cc2)cc1	-2%	-4%	0%	32	-3%	6
O=C(Nc1ccc(CN2CCOCC2)cc1)c1ccc(F)cc1	0%	-5%	2%	60*	-3%	29*
COc1ccc(NC(=O)C2C(=O)N(CCO)C3(C)CC2c2ccccc2O3)cc1 (stereo not given)	1%	-14%	?	78	1%	13
CCn1cnc2cc(NCc3nc4ccccc4n3Cc3ccccc3)ccc21	-11%	-17%	-22%	50*	-8%	33*
Cc1ccc(C(=O)NCCC(=O)N2CCC3(CC2)NCCc2[nH]cnc23)cc1C	-2%	9%	-29%	-2	-2%	11*
CCOC(=O)C1CCN(c2c(C(=O)c3ccc(OC)cc3)cnc3ccccc23)CC1	nt	nt	nt	nt	-3%	nt
Cc1ccc2sc(-c3ccc(NC(=O)CCN4C(=O)c5ccccc5C4=O)cc3)nc2c1	1%	nt	6%	85*	nt	50*
COc1ccc(OC)c(-c2csc(NC(=O)Cc3ccccc3)n2)c1	-6%	-3%	nt	45	-15%	24
CCOc1ccc(N(CC(=O)Nc2ccc(Cl)cc2)S(C)(=O)=O)cc1	nt	7%	nt	nt	-2%	nt
CCOc1ccc(-c2nc(SCC(=O)Nc3cc(F)ccc3F)n3[nH]c(=O)cc3n2)cc1	nt	nt	nt	nt	-8%	nt
COc1ccc(NC2CCCN(C(=O)CCCN3CCCCC3=O)C2)cc1 (stereo not given)	-3%	-4%	-16%	-2	-1%	-3
Cc1ccc(S(=O)(=O)c2cn(Cc3cccc(F)c3)c3cc(N4CCCC4)c(F)cc3c2=O)cc1	nt	nt	nt	nt	-9%	nt
O=c1ccc(N=Nc2ccccc2)ccc1O	?	?	1%	33	?	23*
COC(=O)c1ccc(N=NN2CCCCCC2)cc1	-3%	?	3%	88*	2%	79*
